Results: PubChem BioAssay AID588719 (Southern Research Specialized Biocontainment Screening …, 2011)
Out of some 1,500 compounds screened, about 920 (61%) were called active. So high a share suggests a set chosen from earlier hits. The list shows a part of the results. Entries with a potency or affinity are not part of this list. Unmarked numbers belong to inactive results. No rule for the calls is given here.

assay: Vero 76 cell cytotoxicity, dose response, cytotoxicity control for VEEV inhibitor project (AID 588719); conditions: Vero 76 cells viability, cytotoxicity counter-screen; series mostly up to 25 µM; viability: at the top concentration

SMILES	viability [%]
Cn1c(SCC(=O)c2ccccc2)nnc1-c1ccccn1	96.8
CCc1cc(C(=O)c2ccc(OC)cc2)c(NC(=O)CN2CCN(C)CC2)s1	72
O=C(Nc1ccccc1)N1CCN(C2c3ccccc3-c3ccccc32)CC1	87.6
Cc1ccc(-c2nc(CCN3C(=O)c4ccccc4C3=O)cs2)cc1	101
CCN(CC)c1ccc(S(=O)(=O)N2CCOCC2)cc1NC(=O)COC(=O)/C=C/c1ccc(C)o1	72.2
CC(=O)N1CCC(C(=O)Nc2cc(S(=O)(=O)N3CCCCC3)ccc2C)CC1	94
COCOCCn1cc(CN2CCS(=O)(=O)N(Cc3ccc(-c4ccc(F)nc4)cc3)C(CC(C)C)C2=O)nn1 (centres undefined)	79.3
CN1CCN(c2ccc(-c3cccc(NC(=O)COc4ccc(Cl)cc4Cl)c3)nn2)CC1	89.2
Cc1ccc(C(C[N+](=O)[O-])Sc2ccc(N)cc2)cc1 (centres undefined)	91.3
COc1ccc(CCNc2cc(C)nc3c(-c4ccccc4)cnn23)cc1OC	75.9
CCOC(=O)C1CCN(C(c2ccccn2)c2c(C)[nH]c3ccccc23)CC1 (centres undefined)	83.3
O=c1[nH]c(-c2ccccn2)nc2sc(-c3ccccc3)cc12	44.6
C=CCn1c(SCC(=O)c2cccs2)nc2sc(C)c(C)c2c1=O	70.5
Cn1c(=O)c2[nH]c(CSCc3ccccc3)nc2n(C)c1=O	90.8
Cc1ccc(CNc2ccc(O)cc2)cc1	93.9
CN1C/C(=C\c2ccc(N3CCOCC3)cc2)C(=O)/C(=C/c2ccc(N3CCOCC3)cc2)C1	89.8
O=C(/C=C/c1ccc2c(c1)OCO2)c1ccccn1	88.9
Nc1cnn(C2OC(CO)C(O)C2O)c(=O)n1 (centres undefined)	76.1
Cc1ccccc1Oc1ccc2c(c1)[C@@H]1C[C@H](N(C)C(=O)c3ccco3)[C@H]([C@H](C)O)C(=O)N1CC2	94
CCOC(=O)c1oc2ccc(Br)cc2c1NC(=O)CN1CCN(C)CC1	71.7
CCOc1ccc(-c2c(C(=O)N/N=C(\C)c3cccs3)nnn2-c2nonc2N)cc1	85.8
Cc1nn(CC(=O)Nc2nccs2)c(C)c1[N+](=O)[O-]	101
O=C1CCCCC1Nc1ccc2ccccc2c1 (centres undefined)	77.6
CC(C)(C)C1CCC(=NNc2ccc(S(N)(=O)=O)cc2[N+](=O)[O-])CC1 (centres undefined)	75.6
NC(=S)N/N=C/c1ccc(-c2ccc(SC(F)F)cc2)o1	85.5
CCN1CCN(CCCNC(=O)c2cc3c(s2)-c2ccccc2OC3)CC1	72.1
CCN(CC)CCCNC(=O)c1ccc2c(Cl)c3c(nc2c1)CCCC3	71.7
O=C1CC(/C=C/c2ccc(Cl)cc2)=Nc2ccccc2N1	103
CN1CCN(NC(=O)c2cc(-c3cccc(Cl)c3)nc3ccccc23)CC1	73.1
